Test results reported in PubChem BioAssay AID1159580 (chemical genetic matrix, 2015).
The whole screen tested about 5,500 compounds, of which about 2,000 (36%) were called active. Roughly 18% stayed inconclusive and do not appear here. No stated cut-off is given here; in the data, active means normalized growth mostly below about 0.91 (no sharp cut-off); inconclusive means no clear call, values can overlap the other calls; inactive means mostly above about 0.92. The list shows a part of the results.

Experiment: chemical genetic growth profiling, strain panel (AID 1159580);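 further: tested at 20 µM; growth read once vehicle control cultures reached saturation at 30 °C; 1 = growth at the plate median or of vehicle wells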
Conditions: S. cerevisiae deletion strains, growth OD
[1] = locus YAL013W, strain DEP1, stronger effect = lower value
[2] = locus YBR229C, strain ROT2, stronger effect = lower value
[3] = locus YDL101C, strain DUN1, stronger effect = lower value
[4] = locus YDR150W, strain NUM1, stronger effect = lower value
[5] = locus YEL061C, strain CIN8, stronger effect = lower value
[6] = locus YGR078C, strain PAC10, stronger effect = lower value
[7] = locus YGR229C, strain SMI1, stronger effect = lower value
[8] = locus YHR030C, strain SLT2, stronger effect = lower value
[9] = locus YJR043C, strain POL32, stronger effect = lower value
[10] = locus YLR039C, strain RIC1, stronger effect = lower value
[11] = locus YLR262C, strain YPT6, stronger effect = lower value
[12] = locus YNL153C, strain GIM3, stronger effect = lower value
[13] = locus YPL055C, strain LGE1, stronger effect = lower value
[14] = locus YPL241C, strain CIN2, stronger effect = lower value

Measured: normalized growth

O=c1cc(CO)occ1O
inactive: [1] 1.02 | locus YBR021W, strain FUR4, stronger effect = lower value 1 | [2] 1 | locus YCL029C, strain bik1, stronger effect = lower value 1.02 | locus YDL035C, strain GPR1, stronger effect = lower value 1.03 | locus YDL074C, strain BRE1, stronger effect = lower value 1.03 | [3] 1 | locus YDL134C, strain PPH21, stronger effect = lower value 1.01 | locus YDL185W, strain tfp1, stronger effect = lower value 1.03 | locus YDL192W, strain arf1, stronger effect = lower value 1.02 | locus YDR101C, strain arx1, stronger effect = lower value 1.03 | [4] 1.01 | locus YDR162C, strain NBP2, stronger effect = lower value 1.04 | locus YDR318W, strain mcm21, stronger effect = lower value 1.02 | locus YDR388W, stronger effect = lower value 1.02 | locus YDR502C, strain sam2, stronger effect = lower value 1.03 | [5] 1 | locus YER110C, stronger effect = lower value 1.04 | locus YER155C, strain BEM2, stronger effect = lower value 1 | locus YER167W, strain BCK2, stronger effect = lower value 1.01 | locus YGL078C, strain dbp3, stronger effect = lower value 1.03 | locus YGL086W, strain mad1, stronger effect = lower value 1 | locus YGL248W, strain PDE1, stronger effect = lower value 1 | [6] 1.01 | locus YGR135W, strain pre9, stronger effect = lower value 1.05 | [7] 1.01 | locus YGR252W, strain gcn5, stronger effect = lower value 1.05 | [8] 1 | locus YHR079C, strain IRE1 (second series), stronger effect = lower value 1.03 | locus YHR094C, strain hxt1, stronger effect = lower value 1.02 | locus YHR129C, strain ARP1, stronger effect = lower value 1.01 | locus YHR200W, strain rpn10, stronger effect = lower value 1.03 | locus YIL066C, strain RNR3, stronger effect = lower value 1.01 | locus YIL073C, strain SPO22, stronger effect = lower value 1.15 | locus YIL125W, strain kgd1, stronger effect = lower value 1.02 | locus YIR030C, strain dcg1, stronger effect = lower value 1.02 | locus YJL095W, strain BCK1, stronger effect = lower value 1.02 | locus YJL134W, strain LCB3, stronger effect = lower value 1.01 | locus YJL168C, strain set2, stronger effect = lower value 1.04 | locus YJL187C, strain SWE1 (second series), stronger effect = lower value 1.01 | [9] 1.02 | locus YKL009W, strain mrt4, stronger effect = lower value 1.03 | locus YKL068W, stronger effect = lower value 1.01 | locus YKL085W, strain MDH1 (second series), stronger effect = lower value 1.01 | locus YKL085W, strain MDH1, stronger effect = lower value 1.01 | locus YKR001C, strain vps1, stronger effect = lower value 1.03 | [10] 1.04 | locus YLR058C, strain SHM2, stronger effect = lower value 1 | locus YLR102C, strain apc9, stronger effect = lower value 1.02 | [11] 1.08 | locus YLR268W, strain sec22, stronger effect = lower value 1.02 | locus YLR330W, strain CHS5, stronger effect = lower value 1 | locus YLR342W, strain FKS1 (second series), stronger effect = lower value 1.04 | locus YLR371W, strain rom2, stronger effect = lower value 1.04 | locus YLR418C, strain cdc73, stronger effect = lower value 1.06 | locus YML016C, strain PPZ1, stronger effect = lower value 1 | locus YML032C, strain rad52, stronger effect = lower value 1.04 | locus YML124C, strain tub3, stronger effect = lower value 1.02 | locus YMR078C, strain ctf18, stronger effect = lower value 1.03 | locus YMR223W, strain ubp8, stronger effect = lower value 1.06 | locus YMR307W, strain GAS1, stronger effect = lower value 1.07 | locus YNL067W, strain RPL9B, stronger effect = lower value 1.03 | [12] 1.01 | locus YNL233W, strain BNI4, stronger effect = lower value 1.01 | locus YNL250W, strain rad50, stronger effect = lower value 1.05 | locus YNL271C, strain bni1, stronger effect = lower value 1.02 | locus YNL298W, strain CLA4, stronger effect = lower value 1.04 | locus YNL307C, strain MCK1, stronger effect = lower value 1.03 | locus YNR052C, strain pop2, stronger effect = lower value 1.01 | locus YOL012C, strain htz1 1.34 | locus YOL147C, strain pex11, stronger effect = lower value 1.03 | locus YOR061W, strain CKA2, stronger effect = lower value 1.01 | locus YOR069W, strain VPS5, stronger effect = lower value 1 | locus YOR136W, strain idh2, stronger effect = lower value 1.02 | locus YOR144C, strain elg1, stronger effect = lower value 1.03 | locus YOR184W, strain ser1, stronger effect = lower value 1.04 | locus YOR316C, strain cot1, stronger effect = lower value 1.01 | [13] 1.02 | [14] 1.01 | locus YPR119W, strain clb2, stronger effect = lower value 1.03 | locus YPR141C, strain kar3, stronger effect = lower value 1.01 | locus YPR163C, strain tif3, stronger effect = lower value 1.04 | locus YPR167C, strain met16, stronger effect = lower value 1.02 | strain wtn01, stronger effect = lower value 1.01

CCOC(=O)NC(=O)c1cn(Cc2cccs2)c(=O)[nH]c1=O
inactive: [1] 0.999 | [2] 1.02 | [3] 1 | [4] 1.02 | [5] 0.996 | [6] 0.993 | [7] 0.998 | [8] 1 | locus YHR087W, strain rtc3, stronger effect = lower value 1.01 | locus YJL187C, strain SWE1, stronger effect = lower value 1.01 | [9] 0.988 | locus YJR075W, strain HOC1, stronger effect = lower value 1.01 | [10] 1.01 | locus YLR058C, strain SHM2 (second series), stronger effect = lower value 1.01 | locus YLR085C, strain ARP6, stronger effect = lower value 1.03 | [11] 0.999 | locus YML094W, strain GIM5, stronger effect = lower value 1.01 | locus YMR219W, strain ESC1, stronger effect = lower value 1.01 | locus YMR263W, strain SAP30, stronger effect = lower value 1.01 | locus YNL128W, strain TEP1, stronger effect = lower value 0.984 | [12] 0.983 | locus YNL298W, strain CLA4 (second series), stronger effect = lower value 1.02 | locus YNL322C, strain KRE1, stronger effect = lower value 1 | locus YNR030W, strain Alg12, stronger effect = lower value 1.01 | locus YOL006C, strain TOP1, stronger effect = lower value 0.997 | [13] 1.06 | [14] 1.02 | locus YPR135W, strain CTF4, stronger effect = lower value 0.96
